Results from PubChem BioAssay (NCI).
Compounds without any hit were thinned out: in the full panel of roughly 83,000, 20% have a hit.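 Percent growth is the endpoint: 0 to 100 indicates growth inhibition (40 means 60% inhibition), 0 means no net growth, and negative values indicate cell death.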 Calls of active or inactive are those of the source. The calls were made as follows: active = growth percent below 10; inactive = the rest.

Tests used:
Assay in all cases: NCI-60 one-dose screen, 48 h (100 = growth as untreated, 0 = no growth, -100 = all killed)
Conditions in all cases: 10 µM unless noted
T-47D breast = tested on: T-47D breast
BT-549 breast = tested on: BT-549 breast
MDA-MB-435 melanoma = tested on: MDA-MB-435 melanoma
SW-620 colon = tested on: SW-620 colon
MCF7 breast = tested on: MCF7 breast
HCT-116 colon = tested on: HCT-116 colon
HCC-2998 colon = tested on: HCC-2998 colon
KM12 colon = tested on: KM12 colon
MDA-MB-468 breast = tested on: MDA-MB-468 breast

Measured: growth

O=C(COc1ccc(NC(=O)Nc2ccc(Cl)c(Cl)c2)cc1)N=Nc1c(O)[nH]c2ccc(Cl)cc12
active: T-47D breast -13% | BT-549 breast -71.7% | MDA-MB-435 melanoma -61.4% | SW-620 colon -46.9% | MCF7 breast 3.54% | HCT-116 colon -53.5% | HCC-2998 colon -51.4% | KM12 colon -87.9% | MDA-MB-468 breast -51%

CN(C)CCn1c2ccccc2c2nc3cc4ccccc4cc3nc21
inactive: T-47D breast 45.3% | BT-549 breast 52.8% | MDA-MB-468 breast 23.7%
active: MDA-MB-435 melanoma -67% | SW-620 colon -58.3% | MCF7 breast -9.03% | HCT-116 colon -61.4% | HCC-2998 colon -82.1% | KM12 colon 4.87%

CN(C)CCOc1ccc(C(=O)C2[C@H](c3ccc(Cl)cc3)[C@@H](c3ccccc3)NC23C(=O)Nc2ccc(Br)cc23)cc1 (stereo partly specified)
inactive: T-47D breast 42% | BT-549 breast 67%
active: MDA-MB-435 melanoma -66.5% | SW-620 colon -80% | MCF7 breast -59.8% | HCT-116 colon -96.6% | HCC-2998 colon -94.4% | KM12 colon -48.4% | MDA-MB-468 breast -84.7%

O=c1cc(-c2ccccc2)oc2cc(OCCCC[P+](c3ccccc3)(c3ccccc3)c3ccccc3)cc(O)c12
active: T-47D breast -62.5% | BT-549 breast -83% | MDA-MB-435 melanoma -67.5% | SW-620 colon -81.7% | MCF7 breast -79.1% | HCT-116 colon -58.1% | HCC-2998 colon -93.1% | KM12 colon -85.2% | MDA-MB-468 breast -84.9%

CC(=O)OC[C@@]1(C)C2CC[C@]3(C)C(CC=C4C5CC(C)(C)CC[C@]5(C(=O)Nc5ccc(Br)cc5)CC[C@]43C)[C@@]2(C)C[C@@H](OC(C)=O)[C@@H]1OC(C)=O (stereo partly specified)
active: MDA-MB-468 breast 4.65%
inactive: T-47D breast 16.5% | BT-549 breast 43.7% | MDA-MB-435 melanoma 47.8% | SW-620 colon 39.9% | MCF7 breast 28.2% | HCT-116 colon 24.6% | HCC-2998 colon 38% | KM12 colon 46.4%

COc1ccc(C2=NN(C(C)=O)C(c3ccc(OCc4ccc(Cl)cc4)c(OC)c3)C2)cc1OC (stereo unspecified)
inactive: T-47D breast 10.2% | BT-549 breast 33.8% | MDA-MB-435 melanoma 43% | SW-620 colon 61.2% | MCF7 breast 20.1% | HCT-116 colon 35.3% | HCC-2998 colon 83.4% | KM12 colon 39% | MDA-MB-468 breast 31.1%

O=C1CC(Sc2n[nH]c(-c3ccncc3)n2)C(=O)N1c1ccc(Br)cc1 (stereo unspecified)
inactive: T-47D breast 94.5% | BT-549 breast 122% | MDA-MB-435 melanoma 104% | SW-620 colon 101% | MCF7 breast 99.8% | HCT-116 colon 105% | HCC-2998 colon 110% | KM12 colon 109% | MDA-MB-468 breast 99.3%

C#CCOc1ccc(/C=N/Nc2nc(-c3cc4cc(OC)ccc4oc3=O)cs2)cc1OC
inactive: T-47D breast 51.8% | BT-549 breast 54.1% | MDA-MB-435 melanoma 63.9% | SW-620 colon 39.7% | MCF7 breast 57.3% | HCT-116 colon 46.4% | HCC-2998 colon 84.4% | KM12 colon 50.3% | MDA-MB-468 breast 42.9%

COc1ccc(-c2nc(SCC(C)C)nc(NCCc3c[nH]c4ccccc34)c2C#N)cc1
inactive: T-47D breast 22.6% | BT-549 breast 80.8% | MDA-MB-435 melanoma 80.7% | SW-620 colon 72.7% | MCF7 breast 22.8% | HCT-116 colon 25.1% | HCC-2998 colon 62.6% | KM12 colon 52.8% | MDA-MB-468 breast 58.4%

N/C(=N\c1nc2ccccc2s1)NC(=O)Nc1ccccc1Br
inactive: T-47D breast 45.3%
active: BT-549 breast -7.4% | MDA-MB-435 melanoma -63.9% | SW-620 colon 5.64% | MCF7 breast 8.24% | HCT-116 colon -51.4% | HCC-2998 colon -21% | KM12 colon -48.2% | MDA-MB-468 breast -29.3%

Cc1ccc(C(=O)CSc2nc3ccc(F)cc3c(=O)n2-c2ccc(Cl)cc2)cc1
inactive: T-47D breast 96.5% | MDA-MB-435 melanoma 76.1% | SW-620 colon 75% | MCF7 breast 65.2% | HCT-116 colon 24.4% | HCC-2998 colon 81.3% | KM12 colon 96.3% | MDA-MB-468 breast 44.7%
active: BT-549 breast 1.44%

O=C1CCCc2cc(OCC(=O)N3CCCCC3)ccc2N1
inactive: T-47D breast 108% | BT-549 breast 126% | MDA-MB-435 melanoma 108% | SW-620 colon 106% | MCF7 breast 94% | HCT-116 colon 114% | HCC-2998 colon 122% | KM12 colon 108% | MDA-MB-468 breast 107%

Cc1cccc(NC(=O)[C@]23CCC(C)(C)CC2C2=CCC4[C@@]5(C)C[C@@H](O)[C@H](O)[C@@](C)(CO)C5CC[C@@]4(C)[C@]2(C)CC3)c1 (stereo partly specified)
active: BT-549 breast 8.83% | MCF7 breast -6.63% | HCT-116 colon 1.25% | HCC-2998 colon -64% | KM12 colon 3.56% | MDA-MB-468 breast -8.73%
inactive: T-47D breast 13.5% | MDA-MB-435 melanoma 25.5% | SW-620 colon 33.2%

CCCCCCCS(=O)(=O)N1CCCC(C(=O)Nc2nc3ccc(NC(=O)c4ccc(F)c(OC)c4F)cc3s2)C1 (stereo unspecified)
inactive: T-47D breast 41.9% | BT-549 breast 55.8% | MDA-MB-435 melanoma 72.2% | SW-620 colon 64.6% | MCF7 breast 27.6% | HCT-116 colon 25.1% | HCC-2998 colon 58.2% | KM12 colon 63.8%
active: MDA-MB-468 breast -4.4%
